# Test results reported in PubChem BioAssay.
# The source made the active and inactive calls.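 The calls were made as follows: active = luciferase signal above three times the same-plate solvent-only control wells; inactive = the rest.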
# Tested on: not listed separately
# Assay: viability loss with induced miR-34 in A549 – imaging, A549 dox-inducible miR-34, nuclei and caspase counts, primary screen (AID 1347080)
# Details: A549 miR-34 inducible, Hoechst nuclei count, 48 h; measured here: relative caspase fold change +Dox/-Dox
row,SMILES,fold change
1,O=C1OCCN1/N=C/c1ccc([N+](=O)[O-])o1,1.85
2,O=C1CC2OCC=C3CN4CC[C@]56c7ccccc7N1C5[C@H]2[C@H]3CC46 (some centres undefined),1.82
3,CNC(C)[C@@H]1CC[C@@H](N)[C@@H](OC2[C@@H](N)C[C@@H](N)[C@H](OC3OC[C@](C)(O)[C@H](NC)[C@H]3O)[C@H]2O)O1 (some centres undefined),0.842

# Same assay, conditions: A549 miR-34 inducible, Hoechst nuclei count, 48 h; measured here: total cells with miR-34 induction; stronger effect = lower value
row,SMILES,cell count
1,O=C1OCCN1/N=C/c1ccc([N+](=O)[O-])o1,9350
2,O=C1CC2OCC=C3CN4CC[C@]56c7ccccc7N1C5[C@H]2[C@H]3CC46 (some centres undefined),11700
3,CNC(C)[C@@H]1CC[C@@H](N)[C@@H](OC2[C@@H](N)C[C@@H](N)[C@H](OC3OC[C@](C)(O)[C@H](NC)[C@H]3O)[C@H]2O)O1 (some centres undefined),10800

# Same assay, conditions: A549 miR-34 inducible, Hoechst nuclei count, 48 h; measured here: total cells without miR-34 induction
row,SMILES,cell count
1,O=C1OCCN1/N=C/c1ccc([N+](=O)[O-])o1,10900
2,O=C1CC2OCC=C3CN4CC[C@]56c7ccccc7N1C5[C@H]2[C@H]3CC46 (some centres undefined),12700
3,CNC(C)[C@@H]1CC[C@@H](N)[C@@H](OC2[C@@H](N)C[C@@H](N)[C@H](OC3OC[C@](C)(O)[C@H](NC)[C@H]3O)[C@H]2O)O1 (some centres undefined),13000

# Target: Mitogen-activated protein kinase 7 (Homo sapiens) (UniProt Q13164)
# Assay: Gal4-ERK5 driven luciferase induction – cell-based, HTS, primary screen (AID 1508626);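 also: luciferase driven by Gal4-ERK5 fusion binding five Gal4 sites before minimal TATA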
# Details: HeLa Gal4-ERK5 transactivation, 18 h, at 5 µM, stronger effect = higher value
# Chain of Mitogen-activated protein kinase 7 (Homo sapiens) (Q13164 whole entry, looked up, the tested form may be a part): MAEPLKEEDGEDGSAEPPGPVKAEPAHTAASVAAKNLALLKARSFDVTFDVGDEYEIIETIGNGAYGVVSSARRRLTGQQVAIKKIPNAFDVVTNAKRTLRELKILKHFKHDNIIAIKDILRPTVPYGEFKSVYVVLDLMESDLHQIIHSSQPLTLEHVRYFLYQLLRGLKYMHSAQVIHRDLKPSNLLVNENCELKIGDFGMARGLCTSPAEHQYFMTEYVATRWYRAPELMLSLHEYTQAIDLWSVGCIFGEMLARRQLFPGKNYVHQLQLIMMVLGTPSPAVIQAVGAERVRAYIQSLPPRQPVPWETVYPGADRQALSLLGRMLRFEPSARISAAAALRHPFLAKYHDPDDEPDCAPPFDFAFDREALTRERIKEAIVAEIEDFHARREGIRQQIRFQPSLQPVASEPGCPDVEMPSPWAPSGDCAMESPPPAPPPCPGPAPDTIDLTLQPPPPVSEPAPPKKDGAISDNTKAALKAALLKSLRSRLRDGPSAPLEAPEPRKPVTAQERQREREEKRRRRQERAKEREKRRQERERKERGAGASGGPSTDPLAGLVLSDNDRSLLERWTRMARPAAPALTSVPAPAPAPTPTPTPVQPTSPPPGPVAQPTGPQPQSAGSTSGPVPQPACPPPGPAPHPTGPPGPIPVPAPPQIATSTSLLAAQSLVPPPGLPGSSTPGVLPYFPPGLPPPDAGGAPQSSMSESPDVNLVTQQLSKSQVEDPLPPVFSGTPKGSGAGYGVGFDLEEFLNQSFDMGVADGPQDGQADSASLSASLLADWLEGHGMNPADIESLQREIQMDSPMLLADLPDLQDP
row,SMILES,luciferase signal
1,O=C(NC(=O)c1ccccc1Cl)Nc1ccc(OC(F)(F)F)cc1,68 AU (inactive)
2,C=C1C2CC[C@H]3[C@]4(C)C[C@H](OC5OC(CO)C(OS(=O)(=O)O)C(OS(=O)(=O)O)C5OC(=O)CC(C)C)C[C@@H](C(=O)O)[C@H]4CC[C@]3(C2)[C@H]1O (some centres undefined),160 AU (inactive)
3,c1cc2c(cc1[C@H]1OC[C@H]3[C@@H]1CO[C@H]3c1ccc3c(c1)OCO3)OCO2,52 AU (inactive)
4,COc1ccc2c(c1OC)C(=O)O[C@H]2[C@H]1c2cc3c(cc2CCN1C)OCO3,76 AU (inactive)
5,CC1(C)C2C[C@@H](O)[C@]3(C)C(CC[C@@]4(C)[C@H](c5ccoc5)OC(=O)[C@H]5O[C@]543)[C@@]2(C)[C@@H](O)C[C@H]1O (some centres undefined),32 AU (inactive)
6,CC12CCCCC1(Br)[N+](=O)N2[O-] (centres undefined),64 AU (inactive)
7,O=c1ccc2c(O)c3ccoc3cc2o1,32 AU (inactive)
8,CC1(C)N([O-])[N+](=O)C1(C)Br (centres undefined),44 AU (inactive)
9,C=C[C@@H]1C2=CCOC(=O)C2=CO[C@H]1O[C@@H]1O[C@H](CO)[C@@H](O)[C@H](O)[C@H]1O,64 AU (inactive)
10,CNC(Cc1c[nH]c2ccccc12)C(=O)O (centres undefined),36 AU (inactive)
